Compounds without any hit were thinned out: in the full panel of roughly 83,000, 20% have a hit.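 Method: cells in 96-well plates; compound added at one concentration; 48 h incubation; percent growth measured; values under 10 scored active.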 Active and inactive are the calls of the source.

One test relates to CAKI-1 renal. Briefly: NCI-60 one-dose screen, 48 h (100 = growth as untreated, 0 = no growth, -100 = all killed). The settings on record: 10 µM unless noted.
As for `O=C(c1ccccc1)C1OC1c1ccc([N+](=O)[O-])cc1` (stereo unspecified), the growth is 72.7% (inactive).

As to `Nc1cccc(Cl)c1N`, the growth was 96.4% (inactive).

Consider `CCN(CC)CCOc1ccc(Cl)c(C)c1`, for which the growth is 102% (inactive).

Regarding `COC(=O)C(Sc1ccc(Cl)cc1)C1SC(=S)N(Cc2ccccc2)C1=O` (stereo unspecified), the growth was 100% (inactive).

On to `CC(=O)Nc1scc[n+]1Cc1ccccc1`, for which the growth is 87.4% (inactive).

With `CCCCN(CCCC)C(=N)c1ccnc2ccccc12`, the growth was 108% (inactive).

As to `O=C(Oc1ccccc1[N+](=O)[O-])C1CCCN1C(=O)OCc1ccccc1` (stereo unspecified), the growth is 93.7% (inactive).

`CCN(CC)c1ccc(CNc2ccnc3ccccc23)cc1`: the growth was 61.9% (inactive).

`CC1=C(C#N)C(=O)NC(C)C1` (stereo unspecified): the growth is 103% (inactive).

With `CC1CCC(C)N(C)C1` (stereo unspecified), the growth is 101% (inactive).

`COC(=O)c1cccc2c1N(C)c1c(cccc1C(=O)OC)CC2`: the growth was 97.7% (inactive).

`CN(C)c1cccc2c(S(=O)(=O)/N=C(\N)Nc3nc4ccccc4s3)cccc12`: the growth was 54% (inactive).

Turning to `Nc1cc2c(cc1C(=O)c1cccc(F)c1)OCCO2`, the growth was 88.4% (inactive).

`O=C(Nc1ccc(NCCN2CCOCC2)nc1)c1ccc([N+](=O)[O-])cc1`: the growth is 99% (inactive).

`COP(=O)(OC)/C(=N\NS(=O)(=O)c1ccc(C)cc1)c1ccccc1`: the growth was 62.1% (inactive).

Turning to `CC(=O)Nc1ccc(/C=C/C(=O)c2ccccc2)cc1`, the growth is 104% (inactive).

For `COc1ccc(CCNC2=CC(=O)CCC2)cc1OC`, the growth is 102% (inactive).

As for `CCCCCCCCCCCCNC(=O)[C@H]1CSC(c2cc3ccccc3s2)N1` (stereo partly specified), the growth is 74.7% (inactive).

Take `COc1cc(Nc2ncccc2C(=O)NCc2cn(Cc3cccc(Oc4ccccc4)c3)nn2)cc(OC)c1`: the growth is 36.9% (inactive).

As for `Cc1ccc(Cc2c(C=O)nc(N)[nH]c2=O)c2ccccc12`, the growth was 92.7% (inactive).

Take `COc1cc(/C=C/C(=O)c2cccc(-n3cc(-c4cc(OC)c(OC)c(OC)c4)[nH]c3=O)c2)cc(OC)c1OC`: the growth was -24.2% (active).

As for `CCCCCCCCCCCCNC(=O)[C@H]1CSC(c2ccsc2)N1` (stereo partly specified), the growth was -13.7% (active).

With `O=c1[nH]c(NCc2ccccc2)nc2nc(Nc3ccc(NC(=S)Nc4ccccc4)cc3)nc(-c3ccc(O)cc3O)c12`, the growth is 77.3% (inactive).

As for `CCC(C)/C(=C\C#N)NCCCN/C(=C/C#N)C(C)CC` (stereo unspecified), the growth is 96.5% (inactive).

Regarding `Oc1ccccc1/C=N/NC(=S)NC1CC2C=CC1C2` (stereo unspecified), the growth is 67.1% (inactive).

Take `COc1ccc(OC)c(C2OC(c3ccc4ccccc4c3O)=NN2C(C)=O)c1` (stereo unspecified): the growth was 87.6% (inactive).

As for `CN1CCN(Cc2ccc(NC(=O)c3cncc(C#Cc4cnc(N)c5cnccc45)c3)cc2C(F)(F)F)CC1`, the growth is -18.9% (active).

On to `COC(OC)c1ccccc1`, for which the growth is 95.4% (inactive).

For the molecule `CC(C)CSc1nc(NN)c(C#N)c(-c2ccc(F)cc2)n1`, the growth is 67.9% (inactive).

As for `COc1cc2c(cc1OCCCN1CCN(CCCn3c4ccccc4c4ccccc43)CC1)N=C[C@@H]1CCCN1C2=O`, the growth is -75% (active).

On to `O=C(Nc1ccncc1)C(=O)c1cn(S(=O)(=O)c2ccc(Oc3ccccc3)cc2)c2ccccc12`, for which the growth was 57% (inactive).

As for `COc1ccc(-c2ccc(C)n2-c2ccc(-c3nc4cc(Cl)ccc4s3)cc2)cc1`, the growth is 79.9% (inactive).

For `CC1(C)C(=O)/C(=C\c2ccc(C(F)(F)F)cc2)C[C@]2(C)[C@H]3CC[C@@H]4[C@H]5[C@H](C(=O)/C=C/c6ccc(C(F)(F)F)cc6)CC[C@]5(CO)CC[C@@]4(C)[C@]3(C)CC[C@@H]12`, the growth was 56.2% (inactive).

For the molecule `O=C(NCc1cn(Cc2cccc(Oc3ccccc3)c2)nn1)c1cccnc1Nc1ccc(F)cc1`, the growth was 53.9% (inactive).

`Cc1ccc(-c2cc3nc(C(Cl)Cl)nc(-c4ccccc4C)n3n2)cc1`: the growth was 48.1% (inactive).

Take `COc1ccc(S(=O)(=O)n2cc(C(=O)C(=O)Nc3ccncc3)c3ccccc32)cc1F`: the growth was 55.3% (inactive).

Consider `CCOC(=O)C1=C(C)NC(C)=C(C(=O)OCC)C1(C)C`, for which the growth was 107% (inactive).

Take `O=c1[nH]c(Nc2ccc(S(=O)(=O)O)cc2)nc2nc(Nc3ccc(NC(=S)Nc4ccccc4)cc3)nc(-c3ccc(O)cc3O)c12`: the growth is 134% (inactive).

A further test concerns A498 renal. Described as above. The settings on record: 10 µM unless noted.
Regarding `O=C(c1ccccc1)C1OC1c1ccc([N+](=O)[O-])cc1` (stereo unspecified), the growth is 110% (inactive).

On to `Nc1cccc(Cl)c1N`, for which the growth is 114% (inactive).

Consider `CCN(CC)CCOc1ccc(Cl)c(C)c1`, for which the growth was 103% (inactive).

Turning to `COC(=O)C(Sc1ccc(Cl)cc1)C1SC(=S)N(Cc2ccccc2)C1=O` (stereo unspecified), the growth is 102% (inactive).

On to `CC(=O)Nc1scc[n+]1Cc1ccccc1`, for which the growth was 112% (inactive).

Take `CCCCN(CCCC)C(=N)c1ccnc2ccccc12`: the growth is 90.6% (inactive).

Consider `O=C(Oc1ccccc1[N+](=O)[O-])C1CCCN1C(=O)OCc1ccccc1` (stereo unspecified), for which the growth is 95.5% (inactive).

With `CCN(CC)c1ccc(CNc2ccnc3ccccc23)cc1`, the growth was 48.2% (inactive).

Take `CC1=C(C#N)C(=O)NC(C)C1` (stereo unspecified): the growth was 104% (inactive).

Turning to `CC1CCC(C)N(C)C1` (stereo unspecified), the growth was 76.5% (inactive).

Regarding `COC(=O)c1cccc2c1N(C)c1c(cccc1C(=O)OC)CC2`, the growth was 132% (inactive).

In the case of `COc1cc(-c2nn(-c3cccc(NC(=O)c4ccc(Cl)c(C(F)(F)F)c4)c3)cc2-c2ccncc2)ccc1Cl`, the growth was 11.8% (inactive).

On to `CN(C)c1cccc2c(S(=O)(=O)/N=C(\N)Nc3nc4ccccc4s3)cccc12`, for which the growth is 74.5% (inactive).

Turning to `Nc1cc2c(cc1C(=O)c1cccc(F)c1)OCCO2`, the growth was 96.5% (inactive).

As for `O=C(Nc1ccc(NCCN2CCOCC2)nc1)c1ccc([N+](=O)[O-])cc1`, the growth is 92.5% (inactive).

As to `COP(=O)(OC)/C(=N\NS(=O)(=O)c1ccc(C)cc1)c1ccccc1`, the growth was 92.4% (inactive).

As to `CC(=O)Nc1ccc(/C=C/C(=O)c2ccccc2)cc1`, the growth was 73.4% (inactive).

For the molecule `COc1ccc(CCNC2=CC(=O)CCC2)cc1OC`, the growth was 105% (inactive).

In the case of `CCCCCCCCCCCCNC(=O)[C@H]1CSC(c2cc3ccccc3s2)N1` (stereo partly specified), the growth was 98.9% (inactive).

Take `COc1cc(Nc2ncccc2C(=O)NCc2cn(Cc3cccc(Oc4ccccc4)c3)nn2)cc(OC)c1`: the growth is 24.2% (inactive).

As for `Cc1ccc(Cc2c(C=O)nc(N)[nH]c2=O)c2ccccc12`, the growth is 118% (inactive).

In the case of `COc1cc(/C=C/C(=O)c2cccc(-n3cc(-c4cc(OC)c(OC)c(OC)c4)[nH]c3=O)c2)cc(OC)c1OC`, the growth was 76.4% (inactive).

As for `CCCCCCCCCCCCNC(=O)[C@H]1CSC(c2ccsc2)N1` (stereo partly specified), the growth is 106% (inactive).

In the case of `O=c1[nH]c(NCc2ccccc2)nc2nc(Nc3ccc(NC(=S)Nc4ccccc4)cc3)nc(-c3ccc(O)cc3O)c12`, the growth was 101% (inactive).

Take `CCC(C)/C(=C\C#N)NCCCN/C(=C/C#N)C(C)CC` (stereo unspecified): the growth was 124% (inactive).

Consider `Oc1ccccc1/C=N/NC(=S)NC1CC2C=CC1C2` (stereo unspecified), for which the growth was 96.2% (inactive).

For `CN1CCN(Cc2ccc(NC(=O)c3cncc(C#Cc4cnc(N)c5cnccc45)c3)cc2C(F)(F)F)CC1`, the growth was -54.8% (active).

As to `COC(OC)c1ccccc1`, the growth was 132% (inactive).

Turning to `CC(C)CSc1nc(NN)c(C#N)c(-c2ccc(F)cc2)n1`, the growth was 68.2% (inactive).

As for `COc1cc2c(cc1OCCCN1CCN(CCCn3c4ccccc4c4ccccc43)CC1)N=C[C@@H]1CCCN1C2=O`, the growth was -96.9% (active).

With `O=C(Nc1ccncc1)C(=O)c1cn(S(=O)(=O)c2ccc(Oc3ccccc3)cc2)c2ccccc12`, the growth is 34.7% (inactive).

With `COc1ccc(-c2ccc(C)n2-c2ccc(-c3nc4cc(Cl)ccc4s3)cc2)cc1`, the growth is 91.4% (inactive).

With `CC1(C)C(=O)/C(=C\c2ccc(C(F)(F)F)cc2)C[C@]2(C)[C@H]3CC[C@@H]4[C@H]5[C@H](C(=O)/C=C/c6ccc(C(F)(F)F)cc6)CC[C@]5(CO)CC[C@@]4(C)[C@]3(C)CC[C@@H]12`, the growth is 93.7% (inactive).

Turning to `O=C(NCc1cn(Cc2cccc(Oc3ccccc3)c2)nn1)c1cccnc1Nc1ccc(F)cc1`, the growth was 26.5% (inactive).

On to `Cc1ccc(-c2cc3nc(C(Cl)Cl)nc(-c4ccccc4C)n3n2)cc1`, for which the growth is 74.4% (inactive).

In the case of `COc1ccc(S(=O)(=O)n2cc(C(=O)C(=O)Nc3ccncc3)c3ccccc32)cc1F`, the growth was 73.4% (inactive).

Regarding `CCOC(=O)C1=C(C)NC(C)=C(C(=O)OCC)C1(C)C`, the growth is 108% (inactive).

As for `O=c1[nH]c(Nc2ccc(S(=O)(=O)O)cc2)nc2nc(Nc3ccc(NC(=S)Nc4ccccc4)cc3)nc(-c3ccc(O)cc3O)c12`, the growth was 111% (inactive).

Values taken from PubChem BioAssay (NCI).
